By AC50 is commonly meant the concentration giving half of the maximal activity seen.

Test [1] has as its target Estrogen receptor (Homo sapiens) (UniProt P03372). As to the kind of experiment: CCTE_Deisenroth_AIME_384WELL_LUC_Active: CCTE's 384-well Estrogen Receptor Transactivation Assay with AIME metabolic competence (ERTA luciferase; metabolism positive), Deisenroth Lab (AID 2284030). Summed up:
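Test chemicals (10-point series, 0.002 - 200 uM) were preincubated 2 hours with alginate-immobilized phenobarbital/beta-naphthoflavone-induced male Sprague Dawley rat liver S9; conditioned medium then went onto VM7Luc4E2 breast cells for 24 hour. Luciferase gain-of-signal fitted relative to 17beta-estradiol.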

Test [2] is described as follows: CCTE_Deisenroth_AIME_384WELL_CTox_Active: Cytotoxicity Assessment (CTOX) in CCTE's 384-well Estrogen Receptor Transactivation Assay with AIME metabolic competence (metabolism positive), Deisenroth Lab (AID 2284037).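 Also: activity means signal loss indicating cell death.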 The essentials: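 VM7Luc4E2 breast cells received medium pre-incubated 2 h with chemical over alginate microspheres holding induced male Sprague Dawley rat liver S9; viability read 24 h later by protease-substrate fluorescence. Loss of signal, bidirectional fit, 0.002–200 uM.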

Test [3] concerns the target Estrogen receptor (Homo sapiens) (UniProt P03372). As to the kind of experiment: CCTE_Deisenroth_AIME_384WELL_LUC_Inactive: CCTE's 384-well Estrogen Receptor Transactivation Assay without AIME metabolic competence (ERTA luciferase; metabolism negative), Deisenroth Lab (AID 2284038).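 Also: hits raise estrogen receptor luciferase signal so potencies reflect agonists.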 The essentials: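 Chemicals (10-point series, 0.002 - 200 uM) were incubated 2 hours with alginate-water microsphere lids lacking S9, then the conditioned medium was transferred to VM7Luc4E2 breast cells for 24 hour. Luciferase induction was read by bioluminescence, fitted upward relative to 17beta-estradiol.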

The nature of test [4]: CCTE_Deisenroth_AIME_384WELL_CTox_Inactive: Cytotoxicity Assessment (CTOX) in CCTE's 384-well Estrogen Receptor Transactivation Assay without AIME metabolic competence (metabolism negative), Deisenroth Lab (AID 2284039).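 Also: cell viability via live-cell protease substrate cleaved to fluorescent probe; cells exposed 24 h to medium preincubated 2 h with alginate-water beads without S9.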 Summed up: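 Metabolism-negative arm: chemicals (10-point, 0.002 - 200 uM) preincubated 2 h with alginate-water lids, medium moved onto VM7Luc4E2 cells for 24 h. Fluorescent live-cell protease readout; bidirectional curve fit.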

The nature of test [5]: CCTE_Deisenroth_AIME_96WELL_CTox_Active: Cytotoxicity Assessment (CTOX) in CCTE's 96-well Estrogen Receptor Transactivation Assay with AIME metabolic competence (metabolism positive), Deisenroth Lab (AID 2284028). Summed up:
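Chemicals (0.002–200 uM) were first incubated 2 h with alginate-immobilized phenobarbital/beta-naphthoflavone-induced male rat liver S9; conditioned medium then went onto VM7Luc4E2 cells for 24 h, with viability read by protease-substrate fluorescence, fitted bidirectionally.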

The nature of test [6]: CCTE_Deisenroth_AIME_96WELL_CTox_Inactive: Cytotoxicity Assessment (CTOX) in CCTE's 96-well Estrogen Receptor Transactivation Assay without AIME metabolic competence (metabolism negative), Deisenroth Lab (AID 2284029). The essentials: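 Chemicals (10-point series, 0.002-200 uM) were incubated 2 h with alginate-water microspheres lacking S9. The conditioned medium was then transferred onto VM7Luc4E2 cells for 24 h. Viability was measured by protease-substrate cleavage to a fluorescent probe, with loss of signal fitted bidirectionally; n≥4 experimental replicates.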

A short description of test [7]: CCTE_Shafer_MEA_dev_firing_rate_mean: CCTE's Neural Network Formation Assay for Mean Firing Rate, Shafer Lab (AID 2284031; active = hit-call score of the fitted dose curve at least 0.9, where 1 is the maximum; inactive = score below 0.9;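 also: AUC of well mean spike rate recorded on DIV 5 7 9 and 12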;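 as to AC50: curve fitted for loss of firing so AC50 reflects decreased mean firing rate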). The essentials: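 Developing rat cortical networks on MEA plates undergo 12-day compound exposure. Firing frequency, averaged across active electrodes, is integrated as area under the curve over four recording days, referenced to DMSO.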
Test [8] can be described thus: CCTE_Shafer_MEA_dev_per_burst_spike_percent: CCTE's Neural Network Formation Assay for Percent of Spikes in a Burst, Shafer Lab (AID 2284032; active = hit-call score of the fitted dose curve at least 0.9, where 1 is the maximum; inactive = score below 0.9). Summed up: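 Rat primary cortical neurons on 16-electrode MEA wells, dosed from plating day 0 for 12 days with renewal on DIV 5 and 9; spikes-in-bursts percentage averaged over bursting electrodes, collapsed as AUC across days 5, 7, 9, 12; loss direction versus DMSO.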

Test [9] has as its target Estrogen receptor (Homo sapiens) (UniProt P03372). As to the kind of experiment: CCTE_Deisenroth_AIME_96WELL_LUC_Active: CCTE's 96-well Estrogen Receptor Transactivation Assay with AIME metabolic competence (ERTA luciferase; metabolism positive), Deisenroth Lab (AID 2284023). The essentials:
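Chemicals pre-incubated 2 h with alginate-immobilized phenobarbital/beta-naphthoflavone-induced male Sprague Dawley rat liver S9, then medium transferred to VM7Luc4E2 cells for 24 h luciferase read-out. 10-point series 0.002 - 200 uM; fitted relative to 17beta-estradiol.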

For test [10] the target is unchanged. As to the kind of experiment: CCTE_Deisenroth_AIME_96WELL_LUC_Inactive: CCTE's 96-well Estrogen Receptor Transactivation Assay without AIME metabolic competence (ERTA luciferase; metabolism negative), Deisenroth Lab (AID 2284025). Summed up: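 VM7Luc4E2 breast cells, luciferase read 24 h after dosing with medium pre-incubated 2 h on alginate-water lids (metabolism negative). 10-point series 0.002–200 uM, single technical replicate, n≥4; fit relative to 17beta-estradiol.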

A short description of test [11]: CCTE_Shafer_MEA_acute_per_burst_spike_number_mean: CCTE's Neural Acute Assay for Average Number of Spikes Per Burst, Shafer Lab (AID 2284015; active = hit-call score of the fitted dose curve at least 0.9, where 1 is the maximum; inactive = score below 0.9). Summed up: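 Read-out: percent change in mean spikes per burst, each well's post-exposure 40-min recording versus its own 40-min baseline. Rat cortical cultures, DIV 13 or 15, compounds 0.03-40 uM; DMSO is negative control, loss-of-signal fitting.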

Test [12] is described as follows: CCTE_Shafer_MEA_acute_interburst_interval_mean: CCTE's Neural Acute Assay for Mean Interburst Interval, Shafer Lab (AID 2284016; active = hit-call score of the fitted dose curve at least 0.9, where 1 is the maximum; inactive = score below 0.9;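 also: percent change of mean interburst interval versus each well's own pre-dose baseline; curves fitted for decrease in interburst interval relative to DMSO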). The essentials: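 Rat cortical cultures, DIV 13/15; 20 min equilibration, 40 min baseline, compound 0.03-40 uM, 40 min re-recording, 37 C. Spikes detected at 8x rms noise (300-5000 Hz band-pass). Endpoint: % change in interburst interval, fitted in loss direction vs DMSO.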

Test [13] can be described thus: CCTE_Shafer_MEA_acute_burst_percentage_mean: CCTE's Neural Acute Assay for Percentage of Spikes in a Burst, Shafer Lab (AID 2284017; active = hit-call score of the fitted dose curve at least 0.9, where 1 is the maximum; inactive = score below 0.9). Summed up:
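Rat cortical cultures, DIV 13/15, 37 C. Spikes detected at 8x rms noise (300-5000 Hz band-pass). Burst spikes/total spikes averaged across electrodes per well; % change post- vs pre-treatment (40 min each), loss-of-signal fit vs DMSO.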

Test [14] can be described thus: CCTE_Shafer_MEA_acute_burst_percentage_std: CCTE's Neural Acute Assay for Standard Deviation of Burst Percentage, Shafer Lab (AID 2284018; active = hit-call score of the fitted dose curve at least 0.9, where 1 is the maximum; inactive = score below 0.9;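 also: fitted in the negative direction so actives lower burst percentage SD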). The essentials: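 Primary rat cortical neurons on 16-electrode MEA wells were recorded 40 min at baseline (DIV 13 or 15), then 40 min after compound (0.03-40 uM), at 37 C. Well value is SD across electrodes of spikes-in-bursts/total spikes; endpoint is percent change, DMSO-referenced.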

The nature of test [15]: CCTE_Shafer_MEA_acute_per_network_burst_spike_number_mean: CCTE's Neural Acute Assay for Average Number of Spikes in a Network Burst, Shafer Lab (AID 2284019; active = hit-call score of the fitted dose curve at least 0.9, where 1 is the maximum; inactive = score below 0.9). Summed up: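 Primary rat cortical neurons on 16-electrode MEA wells, DIV 13 or 15, 37 C; 40-min baseline then 40-min recording with compound (0.03-40 uM). Spikes per network burst (total spikes/number of bursts) expressed as percent change from baseline, DMSO reference.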

The nature of test [16]: CCTE_Shafer_MEA_acute_network_burst_percentage: CCTE's Neural Acute Assay for Percentage of Network Bursts, Shafer Lab (AID 2284022; active = hit-call score of the fitted dose curve at least 0.9, where 1 is the maximum; inactive = score below 0.9;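 also: curves fitted for loss so actives lower network burst percentage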). The essentials:
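Primary rat cortical neurons on 16-electrode MEA wells, treated on DIV 13 or 15 with compound (0.03-40 uM); 40-min baseline and 40-min post-exposure recordings at 37 C. Value is percent change in spikes within network bursts versus baseline, DMSO negative control.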

Test [17] can be described thus: CCTE_Shafer_MEA_acute_cross_correlation_area: CCTE's Neural Acute Assay for Area of Cross Correlation, Shafer Lab (AID 2284024; active = hit-call score of the fitted dose curve at least 0.9, where 1 is the maximum; inactive = score below 0.9;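 also: area under pooled inter-electrode spike cross-correlation near zero lag as percent change from own baseline; curves fitted for loss of cross-correlation area so actives lower synchrony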). Summed up:
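Primary rat cortical neurons on 48-well MEA plates (16 electrodes/well) were recorded 40 min at baseline on DIV 13 or 15, then 40 min with compound (0.03-40 uM) at 37 C; cross-correlation area expressed as percent change from baseline.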

Test [18] is described as follows: CCTE_Shafer_MEA_acute_cross_correlation_HWHM: CCTE's Neural Acute Assay for Cross Correlation at Half Width at Half Maximum, Shafer Lab (AID 2284026; active = hit-call score of the fitted dose curve at least 0.9, where 1 is the maximum; inactive = score below 0.9;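 also: spontaneous network firing of rat primary cortical neurons on multiwell microelectrode arrays; hits are a decrease in cross-correlogram half width relative to DMSO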). The essentials: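 Primary rat cortical neurons on 16-electrode MEA wells; 40-min baseline on DIV 13 or 15, then 40-min recording with compound (0.03-40 uM) at 37 C. HWHM of spike cross-correlogram expressed as percent change from baseline per well, DMSO reference.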

Test [19] can be described thus: CCTE_Shafer_MEA_acute_synchrony_index: CCTE's Neural Acute Assay for Synchrony, Shafer Lab (AID 2284027; active = hit-call score of the fitted dose curve at least 0.9, where 1 is the maximum; inactive = score below 0.9;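 also: network synchrony index of spontaneous spiking in primary rat cortical neurons on MEAs; fitted for loss of signal so actives lower synchrony relative to DMSO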). Summed up:
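Spontaneous firing of mature rat cortical networks is captured extracellularly on microelectrode arrays at 37 C, with wells needing ≥10 active electrodes. Each compound (0.03-40 uM) is judged by the change in synchrony index from baseline over 40 min.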

Structures are written as SMILES. Results filed as inconclusive are left out. Activity calls are given as the source filed them. The calls were made as follows, unless noted: active = hit-call score of the fitted dose curve at least 0.9, where 1 is the maximum; inconclusive = response in the unintended direction; inactive = score below 0.9.

Sequence of Estrogen receptor (Homo sapiens) (P03372 whole entry, looked up): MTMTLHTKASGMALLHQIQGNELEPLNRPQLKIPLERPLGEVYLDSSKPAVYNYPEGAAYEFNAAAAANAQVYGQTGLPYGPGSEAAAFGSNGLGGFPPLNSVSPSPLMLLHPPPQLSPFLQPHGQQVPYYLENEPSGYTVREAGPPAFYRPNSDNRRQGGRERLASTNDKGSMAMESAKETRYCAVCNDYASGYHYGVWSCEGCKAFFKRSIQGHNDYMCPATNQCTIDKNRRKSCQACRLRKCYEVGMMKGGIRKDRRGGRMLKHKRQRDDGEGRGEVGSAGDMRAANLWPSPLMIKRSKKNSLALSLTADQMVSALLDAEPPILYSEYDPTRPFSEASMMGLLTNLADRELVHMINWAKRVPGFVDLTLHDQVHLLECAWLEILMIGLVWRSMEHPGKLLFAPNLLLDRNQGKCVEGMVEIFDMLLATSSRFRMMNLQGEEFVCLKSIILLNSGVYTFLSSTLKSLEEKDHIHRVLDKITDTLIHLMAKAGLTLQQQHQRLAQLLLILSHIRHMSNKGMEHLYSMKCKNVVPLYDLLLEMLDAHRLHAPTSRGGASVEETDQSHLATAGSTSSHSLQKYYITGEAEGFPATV

As for `COc1cc(C=O)ccc1O`, the call in test [1], in test [2] and in test [3] was inactive.
For `CCCCCCCC=O`, the AC50 in test [1] was 27.9 µM (active); in [3] it was 25.7 µM (active).
Take `CCCCOC(=O)CCCCCCCCC(=O)OCCCC`: the compound was classed as inactive in [1], in test [2], in test [3] and in test [4].
Regarding `NCCO`, the compound was classed as inactive in test [1], in test [2], in [3] and in [4].
For `CNC(=O)[C@H]1O[C@@H](n2cnc3c(NCc4cc(Cl)ccc4OCc4cc(C)no4)ncnc32)[C@H](O)[C@@H]1N`, the compound was classed as inactive in test [1], in test [2] and in test [3].
With `CC1(C)NC(=O)NC1=O`, the compound was called inactive in test [1], in [2], in test [3] and in test [4].
For `COc1cccc2c1C(=O)c1c(O)c3c(c(O)c1C2=O)C[C@@](O)(C(=O)CO)C[C@@H]3O[C@H]1C[C@H](N)[C@H](O)[C@H](C)O1`, the AC50 is 51.6 µM (active) in test [5] and 68.2 µM (active) in test [6].
For `COCCOCCOC`, the compound was called inactive in [1], in test [2], in test [3] and in test [4].
On to `CCCCCCC(=O)OCC`, for which the result in test [1] and in test [3] was inactive.
Turning to `CCOc1ccc2c(c1)C(C)=CC(C)(C)N2`, in test [1], the AC50 is 34.5 µM (active). The result in test [2], in test [3] and in test [4] was inactive.
Consider `OC[C@@H](O)[C@@H](O)[C@H](O)[C@H](O)CO`, for which the call in test [7] and in test [8] was inactive.
In the case of `Cc1cccc([N+](=O)[O-])c1C`, the call in test [1], in [2], in test [3] and in test [4] was inactive.
Consider `Cc1cccc(C)c1O`, for which the result in [1], in test [2], in test [3] and in [4] was inactive.
Regarding `COc1cc(/C=C/C(=O)CC(=O)/C=C/c2ccc(O)c(OC)c2)ccc1O`, the compound was called inactive in [9] and in test [10]. For the same compound, the AC50 in test [5] was 63 µM (active); in test [6], 93.8 µM (active).
For `COc1ccc(C)cc1N`, the compound was called inactive in [1] and in [3].
In the case of `CC1(C)CC(N=C=O)CC(C)(CN=C=O)C1` (stereo not drawn), the outcome in test [1] and in [3] was inactive.
With `CCNc1cccc(C)c1`, the result in test [1], in test [3] and in test [4] was inactive.
For the compound `CC1=C(/C=C/C(C)=C/C=C/C(C)=C/CO)C(C)(C)CCC1`, the compound was classed as inactive in test [1], in test [3] and in test [4].
Consider `Cc1ccc(C)c(C)c1`, for which, in test [3], the call was inactive.
`C[C@]12C=CC(=O)C=C1CC[C@@H]1[C@@H]2C(=O)C[C@@]2(C)[C@H]1CC[C@]2(O)C(=O)CO`: the compound was called inactive in test [1], in test [2], in test [3] and in test [4].
As for `O=c1[nH]cc(F)c(=O)[nH]1`, the compound was called inactive in [1], in test [3] and in [4]. The AC50 in test [7] was 4.24 µM (active); in [8], 1.47 µM (active).
Take `CCCCCC(=O)O`: the call in [1], in test [3] and in test [4] was inactive.
For the compound `CC(C)c1ccc(C(=O)N=C(N)N)cc1S(C)(=O)=O`, the result in test [7] and in test [8] was inactive.
Consider `Cc1ccc(N(C)C)cc1`, for which the outcome in test [1], in [2], in [3] and in test [4] was inactive.
In the case of `CCCCCCCCCCCCCCCCCC(=O)O`, the call in [11], in [12], in test [13], in test [14], in test [15] and in [16] was inactive. The compound was called inactive in test [17], in [18], in [19], in test [1], in test [2] and in [3]. Also, the outcome in test [4] was inactive.
In the case of `O=c1c(O)c(-c2ccc(O)c(O)c2)oc2cc(O)cc(O)c12`, the AC50 in [1] was 21.2 µM (active); in test [3], 139 µM (active); in test [4], 54.5 µM (active). The outcome in [2] was inactive.
Turning to `Cc1cc(=O)[nH]c(=S)[nH]1`, the call in test [1], in test [7], in test [8], in test [2], in test [3] and in test [4] was inactive.

The values are drawn from PubChem BioAssay (EPA / NIEHS).
